The structures appear in SMILES notation. Records with an inconclusive call do not appear. A call without a number means that no potency is given here. Activity calls are given as the source filed them. The call rests on the fitted dose curve; in most records, active means well fitted inhibition curve with a large enough effect; inconclusive means small, poorly fitted or top-dose-only effect; inactive means no such curve, though single readings can be large or run the other way.

The assay is described as follows: Primary qHTS for inhibitors of nuclear receptor binding SET domain protein 2 (NSD2) in an RCH-ACV wild type WT cells (2C) (AID 1645877). Further: nearly all actives have a fitted effect of over 70% in size. The note with it: RCH-ACV (leukaemia line) NSD2 WT (2C) viability, CellTiter-Glo, 72 h; series mostly up to 44.9 µM. From the text:
Assay Provider: Jonathan D. Licht, MD
University of Florida College of Medicine, Gainesville, FL
Mutations in epigenetic regulators are common in relapsed pediatric acute lymphoblastic leukemia (ALL). Here, we uncovered the mechanism underlying the relapse of ALL driven by an activating mutation of the NSD2 histone methyltransferase (p.E1099K). […] Correction of this mutation restored glucocorticoid sensitivity. The transcriptional response to glucocorticoids was blocked in NSD2 mutant cells due to depressed glucocorticoid receptor (GR) levels and the failure of glucocorticoids to autoactivate GR expression. […] Pre-treatment of NSD2 p.E1099K cell lines and PDX samples with PRC2 inhibitors reversed glucocorticoid resistance in vitro and in vivo.
High-throughput drug screening of isogenic RCH-ACV cell lines was performed at the National Center for Advancing Translational Science (NCATS), National Institutes of Health as previously described (1). Briefly, isogenic RCH-ACV NSD2 p.E1099K mutant (9B) and WT cells (2C) were plated at 500 cells/well in a 1536-well plate with a 72-hour incubation with compounds prior to addition of CellTiter-Glo to assess cell viability. NCATS libraries screened include: NPC, MIPE 5.0, Kinase and NPACT. To determine compound activity in the qHTS assay, the concentration-response data for each sample was plotted and modeled by a four-parameter logistic fit yielding IC50 and efficacy (maximal response) values. The area under the curve (AUC) of the dose-response curve ensures both efficacy (magnitude of cell killing) and potency (concentration that elicits cell killing) are accounted for in the analysis of activity.
1. Tobie D Lee, Olivia W Lee, Kyle R Brimacombe, Lu Chen, Rajarshi Guha, Sabrina Lusvarghi, Bethilehem G Tebase, Carleen Klumpp-Thomas, Robert W Robey, Suresh V Ambudkar, Min Shen, Michael M Gottesman, Matthew D Hall. A High-Throughput Screen of a Library of Therapeutics Identifies Cytotoxic Substrates of P-glycoprotein. Mol Pharmacol. 2019, Nov;96(5):629-640.
Regarding `CC(=O)NS(=O)(=O)c1ccc(N)cc1`, the Potency entry is “inactive”.
Regarding `CC1CCc2cc(F)cc3c(=O)c(C(=O)O)cn1c23` (stereo not given), the Potency entry was “inactive”.
Regarding `Nc1c2c(nc3c1CCC3)CCCC2`, the Potency result was “inactive”.
Under `Cc1ccccc1N=Nc1ccc(N=Nc2c(O)ccc3ccccc23)c(C)c1` stands “inactive”; under `CC1(C)S[C@@H]2[C@H](N=CN3CCCCCC3)C(=O)N2[C@H]1C(=O)O`, “inactive”.
Under `C/C=C/C(=O)N(CC)c1ccccc1C` stands “inactive”; under `CC[N+](C)(CC)CCOC(=O)C1c2ccccc2Oc2ccccc21`, “inactive”; under `CN[C@@H]1[C@@H](O)[C@@H](O[C@@H]2[C@H](O)[C@H](O[C@H]3OC(CN)=CC[C@H]3N)[C@@H](N)C[C@H]2N)OCC1(C)O` (stereo not given in full), “inactive”.
With `O=C(CCBr)N1CCN(C(=O)CCBr)CC1` the entry was “inactive”; with `COc1cc(O)cc(O)c1`, “inactive”; with `NC(=O)CC[C@@H](N)C(=O)O`, “inactive”.
On to `CC(CN(C)C)C(C)(O)Cc1ccc(Cl)cc1` (stereo not given), for which the Potency entry is “inactive”.
Turning to `CC(=O)Nc1ccc(C(=O)O)cc1`, the Potency entry was “inactive”.
With `Cc1ccsc1C(=CCCN1CCC[C@@H](C(=O)O)C1)c1sccc1C` the entry was “inactive”; with `CC(=O)[C@@]1(O)CC[C@H]2[C@@H]3C[C@H](C)C4=CC(=O)C=C[C@]4(C)[C@@]3(F)[C@@H](O)C[C@@]21C`, 3 nM (active); with `O=C(CN1CCNCC1)NC1CCCCC1`, “inactive”.
As for `CCOc1cc(NC(C)=O)ccc1C(=O)OC`, the Potency result is “inactive”.
Under `COc1ccccc1OCC(O)CO` (stereo not given) stands “inactive”; under `O=C1c2ccccc2S(=O)(=O)N1CCCCN1CCN(c2ncccn2)CC1`, “inactive”.
With `FC(F)(F)C(Cl)Br` (stereo not given) the entry was “inactive”; with `CCCCCCCCCCC(CO)CCCCCCCC` (stereo not given), “inactive”.
Turning to `Cc1ccc(C(C)C)c(O)c1`, the Potency result is “inactive”.
Under `CC(=O)N[C@H]1[C@H]([C@H](O)[C@H](O)CO)OC(C(=O)O)=C[C@@H]1N=C(N)N` stands “inactive”; under `CN1C(=O)CC(c2ccccc2)C1=O` (stereo not given), “inactive”; under `CCOC(=O)[C@H](CCc1ccccc1)N[C@@H](C)C(=O)N1CCC[C@H]1C(=O)O`, “inactive”.
With `OCC(O)CS` (stereo not given) the entry was “inactive”; with `CCN[C@H]1CN(CCCOC)S(=O)(=O)c2sc(S(N)(=O)=O)cc21`, “inactive”; with `O[C@@H]1CO[C@H]2[C@@H]1OC[C@@H]2O`, “inactive”.
With `NS(=O)(=O)c1cc(-c2nn[nH]n2)c(NCc2cccs2)cc1Cl`, the Potency entry was “inactive”.
Under `CC(C)c1cc2c(cc1S(=O)(=O)O)[C@@]1(C)CCC[C@@](C)(C(=O)O)[C@@H]1CC2` stands “inactive”; under `Cc1ccc(S(=O)(=O)NC(=O)NC2CCCCC2)cc1`, “inactive”.
With `O=C(OOC(=O)c1ccccc1)c1ccccc1` the entry was “inactive”; with `CCOC(=O)OC(C)OC(=O)[C@@H]1N2C(=O)[C@@H](NC(=O)[C@H](N)c3ccccc3)[C@H]2SC1(C)C` (stereo not given in full), “inactive”.
Under `O=C(O)c1cc(=O)c2ccccc2o1` stands “inactive”.
Take `CC(=O)N[C@@H](Cc1ccc(O)cc1)C(=O)O`: the Potency result is “inactive”.
Consider `Cc1ccsc1/C=C/C1=NCCCN1C`, for which the Potency result was “inactive”.
With `NC(=O)CCCCC1CCSS1` (stereo not given) the entry was “inactive”; with `CC(=O)N(CC(O)CN(C(C)=O)c1c(I)c(C(=O)NCC(O)CO)c(I)c(C(=O)NCC(O)CO)c1I)c1c(I)c(C(=O)NCC(O)CO)c(I)c(C(=O)NCC(O)CO)c1I` (stereo not given), “inactive”.
For `CN(C(=O)c1c(O)c2ccccc2n(C)c1=O)c1ccccc1`, the Potency entry was “inactive”.
Under `CC[C@]12CCCN3CCc4c(n(c5ccccc45)[C@@](O)(C(=O)OC)C1)[C@@H]32` stands “inactive”.

Values taken from PubChem BioAssay (NCATS).
